# Source: PubChem BioAssay
# Cardiac RTF inh – cardiac RTF calcium desensitization. inhibition, % at 7.15 µM. P19429+P45379. AID 493244. hit rate 0.12% among 340,000. IANBD-labeled cardiac RTF, Ca2+ fluorescence;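 active = inhibition above the mean inhibition of all tested compounds plus 3 SD, cut at about 17% in these data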;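 note: assay run at fixed EC70 calcium of 1.6 mM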
# IDE cell activ – boosts human insulin-degrading enzyme activity in HEK cells. FAbeta-B cleavage, fluorescence polarization; 0% vehicle, 100% cell-free pure enzyme wells. activation, % at 5.96 µM. hit rate 0.073% among 340,000;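 active = activation above the mean of all tested compounds plus 3 SD, set per screening campaign, cut at about 17% in these data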
# Target sequence (P14735 whole entry, looked up): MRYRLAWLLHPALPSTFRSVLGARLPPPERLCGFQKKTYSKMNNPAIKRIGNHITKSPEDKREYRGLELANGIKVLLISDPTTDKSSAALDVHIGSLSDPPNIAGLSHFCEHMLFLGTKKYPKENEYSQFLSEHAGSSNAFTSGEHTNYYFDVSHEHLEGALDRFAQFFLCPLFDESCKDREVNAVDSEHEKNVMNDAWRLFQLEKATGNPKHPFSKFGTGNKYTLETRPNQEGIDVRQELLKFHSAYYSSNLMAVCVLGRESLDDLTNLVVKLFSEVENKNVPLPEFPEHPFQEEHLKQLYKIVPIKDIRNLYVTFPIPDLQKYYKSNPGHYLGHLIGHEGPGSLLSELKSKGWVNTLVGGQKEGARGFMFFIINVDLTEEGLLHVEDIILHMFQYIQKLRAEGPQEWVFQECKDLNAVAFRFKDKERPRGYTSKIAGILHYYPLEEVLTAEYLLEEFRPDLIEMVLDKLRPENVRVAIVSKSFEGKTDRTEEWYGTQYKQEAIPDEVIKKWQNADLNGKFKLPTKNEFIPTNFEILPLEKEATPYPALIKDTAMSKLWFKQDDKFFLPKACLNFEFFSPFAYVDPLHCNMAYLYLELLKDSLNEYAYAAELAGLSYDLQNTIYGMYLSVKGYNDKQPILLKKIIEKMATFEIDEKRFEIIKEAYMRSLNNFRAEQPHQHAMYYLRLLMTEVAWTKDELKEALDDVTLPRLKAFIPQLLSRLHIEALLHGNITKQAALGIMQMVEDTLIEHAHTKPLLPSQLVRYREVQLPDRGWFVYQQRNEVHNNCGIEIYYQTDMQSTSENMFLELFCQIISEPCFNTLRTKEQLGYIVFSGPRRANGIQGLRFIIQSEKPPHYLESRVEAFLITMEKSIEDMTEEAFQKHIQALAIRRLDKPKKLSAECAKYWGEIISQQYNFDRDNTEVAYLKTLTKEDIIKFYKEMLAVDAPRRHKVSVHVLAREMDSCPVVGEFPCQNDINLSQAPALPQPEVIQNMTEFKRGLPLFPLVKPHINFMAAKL
# IDE inh – cellular human IDE inhibition. HEK cells, FAbetaB cleavage, fluorescence polarization. inhibition, % at 5.59 µM. hit rate 0.41% among 320,000;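 active = percent inhibition above the average of all tested compounds plus 3 SD, set per screening campaign, cut at about 16% in these data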;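 note: IDE supplied by intact live HEK cells; FP after avidin binding of uncleaved biotin substrate so inhibition keeps polarization high; 0% = DMSO wells and 100% = 60 µM reference IDE inhibitor Ii1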
# cardiac RTF act – increases calcium sensitivity of human cardiac regulated thin filaments | AID 493008 | activation, % at 7.2 µM | P19429+P45379 | hit rate 0.24% among 340,000 | IANBD-labeled TnC RTF fluorescence at EC20 calcium; 0% EC20 calcium, 100% full calcium;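 active = activation above the mean over all tested compounds plus 3 SD, cut at about 30% in these data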;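 note: rise in fluorescence read as greater calcium sensitivity of cardiac thin filaments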
# IDE inh confirm – confirmation of human insulin-degrading enzyme inhibitors in cells; shares compounds with IDE inh; HEK cells, FAbetaB cleavage, fluorescence polarization; inhibition, % at 5.59 µM; hit rate 51% among 1,200;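 active = mean inhibition across triplicate wells above the cutoff set by the earlier primary insulin-degrading enzyme screen, cut at about 16% in these data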;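 note: 0% = DMSO wells and 100% = 60 µM reference IDE inhibitor Ii1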
# HEK cytotox – counter-screen for IDE inhibitors: cytotoxicity in HEK cells; shares compounds with IDE inh; HEK293 cytotoxicity, ATP luminescence; inhibition, % at 5.59 µM; hit rate 28% among 1,200; in the data active = inhibition above about 22%;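 note: 0% = vehicle wells and 100% = reference cytotoxic drug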
# Starred values were filed as active, the others as inactive; i = inactive; . = no result shown; + = active, no number. A selection: hits, their analogues and other compounds. The true share with any hit is near 0.71%.
SMILES,Cardiac RTF inh,IDE cell activ,IDE inh,cardiac RTF act,IDE inh confirm,HEK cytotox
CCOC(=O)N1CCN(c2ccnc3cc(Cl)ccc23)CC1,-28.1,-19.2,37.1*,-2.8,19.9*,11.9
COc1ccccc1N(CC(=O)NCc1ccccc1)C(=O)CCC(=O)Nc1nccs1,1.6,1.7,-0.1,-5.2,.,.
COc1ccc(/C=N\NC(=O)/C(=C\Nc2nccc(C)n2)NC(=O)c2ccccc2)cc1,0.3,-0.8,12.7,-1.8,.,.
Clc1ccc2[nH]c3c(NCCCN4CCOCC4)ncnc3c2c1,4.9,-8.8,41.8*,3.8,16.8*,20.9
CCCN(CC(=O)Nc1ccccc1C)C(=O)CCCc1c[nH]c2ccccc12,-0.1,3.9,-4.1,0.9,.,.
CCOc1ccccc1-n1c(SCC(=O)N2CCCc3ccccc32)nnc1-c1cccnc1,-1.8,-37.6,33.0*,1.8,16.6*,15.8
COc1ccc(OC)c(CCNC(=O)Cn2sc3nc(C)cc(C)c3c2=O)c1,.,.,20.3*,.,6.8,124.5*
COc1ccc(-c2noc(CSc3nnc(-c4ccccc4)n3C)n2)cc1,0.9,-17.6,16.7*,2.1,9.4,16.1
O=C(Nc1ccc2oc(-c3ccncc3)nc2c1)c1ccc2c(c1)OCCO2,-4.6,-30.5,17.2*,-0.2,13.6,33.0*
CCCNC(=O)Cn1cc(S(=O)(=O)N2CCCC2)c(S(=O)(=O)N2CCCC2)c1,-5.5,9.6,-0.2,-5.2,.,.
COc1ccc(Cl)cc1C(=O)NCC(=O)OCc1ccccc1,-14.0,-11.8,20.1*,-1.8,9.5,9.5
O=C(C1=NN(c2ccccc2)C2C(=O)N(c3ccccc3Cl)C(=O)C12)c1ccccc1 (configuration not stated),-19.9,-20.7,24.0*,26.4,28.9*,10.6
Cc1oc2ccc(O)cc2c1C(=O)c1ccccc1,-13.0,4.4,4.0,-3.1,.,.
CCCCn1c(SCC(=O)N2CCC(C)CC2)nc2ccsc2c1=O,-7.2,-2.8,2.2,4.6,.,.
c1ccc2c(c1)CCN(c1ncnc3c1[nH]c1ccccc13)C2,-15.6,-24.7,20.6*,0.5,17.4*,80.3*
CCN(CC)c1ccc(/C=C/c2nc3ccccc3s2)cc1,.,.,11.6,.,.,.
S=C(Cc1ccccc1)Nc1ccccc1,0.2,4.5,.,-2.7,.,.
CCCCc1cc(=O)oc2cc(OCC(=O)N3CCC(C(N)=O)CC3)ccc12,-2.9,-3.2,18.1*,1.1,7.6,8.7
Cc1cc(=O)[nH]c(/N=C(\N)Nc2ccc(Oc3ccccc3)cc2)n1,0.3,1.3,2.7,-2.6,.,.
Cc1sc2ncnc(N3CCC(C(=O)NNC(=O)COc4ccc(Br)cc4)CC3)c2c1C,6.2,-10.4,22.4*,-3.6,12.5,11.3
Cc1ccc2c(c1)c1ncnc(N3CCOCC3)c1n2C,-2.4,-23.5,17.0*,4.0,12.1,9.9
CN(C)c1ccc(/C=C2\Oc3ccc(C#Cc4cccc(N)c4)cc3C2=O)cc1,-91.1,-48.8,43.8*,27.5,49.0*,14.5
CCc1cc(=O)oc2cc(OCC(=O)N3CCC(C(N)=O)CC3)ccc12,-1.3,1.2,3.3,-6.2,.,.
COc1ccccc1N1CCN(C2CCCCC2NS(=O)(=O)c2ccccc2)CC1 (configuration not stated),-0.8,-1.2,-1.2,1.4,.,.
Cc1cccc(NC(=O)[C@@H](NC(=O)[C@@H]2Cc3ccccc3CN2)C(C)C)c1,-6.4,-3.4,2.6,0.3,.,.
SMILES,Cardiac RTF inh,IDE cell activ,IDE inh,cardiac RTF act,IDE inh confirm,HEK cytotox
O=c1c2ccccc2sn1-c1ccc(F)cc1,4.6,-23.4,60.0*,-5.5,17.8*,64.1*
COc1ccc(-c2nnc3ccc(SCC(=O)Nc4nc5ccc(C)cc5s4)nn23)cc1OC,-4.5,-21.6,-0.1,3.9,.,.
Cc1nn(-c2ccccc2)c(C)c1/C=C/C(=O)OCC(=O)Nc1ccc(C(N)=O)cc1,-9.7,1.1,0.6,-0.4,.,.
COc1ccc(Cl)cc1C(=O)NCCCSc1ccccc1,-16.4,-0.9,4.6,-2.4,.,.
COc1cccc2cc(-c3nc4ccccc4[nH]3)c(=O)oc12,0.1,-4.7,-1.7,0.3,.,.
c1ccc(CN2CCN(c3ncnc4c3[nH]c3ccccc34)CC2)cc1,-18.0,-2.3,33.1*,2.4,17.9*,57.9*
